The campaign covered roughly 5,500 compounds. About 2,000 (36%) were called active. Roughly 18% stayed inconclusive and do not appear here. No stated cut-off is given here; in the data, active means normalized growth mostly below about 0.91 (no sharp cut-off); inconclusive means no clear call, values can overlap the other calls; inactive means mostly above about 0.92. This is one part of the list.
Assay: chemical genetic growth profiling, strain panel (AID 1159580);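 further: tested at 20 µM; growth read once vehicle control cultures reached saturation at 30 °C; 1 = growth at the plate median or of vehicle wells; lower values mean less growth of the strain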
Conditions: growth OD
[1] = S. cerevisiae deletion strains, locus YAL013W, strain DEP1, hits give low values
[2] = S. cerevisiae deletion strains, locus YBR229C, strain ROT2, hits give low values
[3] = S. cerevisiae deletion strains, locus YDL101C, strain DUN1, hits give low values
[4] = S. cerevisiae deletion strains, locus YDR150W, strain NUM1, hits give low values
[5] = S. cerevisiae deletion strains, locus YEL061C, strain CIN8, hits give low values
[6] = S. cerevisiae deletion strains, locus YGR078C, strain PAC10, hits give low values
[7] = S. cerevisiae deletion strains, locus YHR030C, strain SLT2, hits give low values
[8] = S. cerevisiae deletion strains, locus YJR043C, strain POL32, hits give low values
[9] = S. cerevisiae deletion strains, locus YJR075W, strain HOC1, hits give low values
[10] = S. cerevisiae deletion strains, locus YKL190W, strain CNB1, hits give low values
[11] = S. cerevisiae deletion strains, locus YLR039C, strain RIC1, hits give low values
[12] = S. cerevisiae deletion strains, locus YLR262C, strain YPT6, hits give low values
[13] = S. cerevisiae deletion strains, locus YMR263W, strain SAP30, hits give low values
[14] = S. cerevisiae deletion strains, locus YMR307W, strain GAS1, hits give low values
[15] = S. cerevisiae deletion strains, locus YNL153C, strain GIM3, hits give low values
[16] = S. cerevisiae deletion strains, locus YNL322C, strain KRE1, hits give low values
[17] = S. cerevisiae deletion strains, locus YOL006C, strain TOP1, hits give low values
[18] = S. cerevisiae deletion strains, locus YPL055C, strain LGE1, hits give low values
[19] = S. cerevisiae deletion strains, locus YPL241C, strain CIN2, hits give low values

Measured: normalized growth

O=C(O)c1nccnc1C(=O)O
inactive: [1] 0.993 | [2] 0.991 | [3] 0.988 | [4] 0.924 | [5] 0.994 | [6] 1 | [7] 1.02 | S. cerevisiae deletion strains, locus YHR087W, strain rtc3, hits give low values 1.02 | [8] 0.972 | [9] 0.988 | [10] 1.01 | [11] 1.01 | S. cerevisiae deletion strains, locus YLR058C, strain SHM2 (second series), hits give low values 1.01 | S. cerevisiae deletion strains, locus YLR085C, strain ARP6, hits give low values 1.01 | [12] 1.03 | S. cerevisiae deletion strains, locus YML094W, strain GIM5, hits give low values 1.01 | S. cerevisiae deletion strains, locus YMR219W, strain ESC1, hits give low values 1.01 | [13] 0.991 | [14] 0.992 | [15] 1 | S. cerevisiae deletion strains, locus YNL298W, strain CLA4 (second series), hits give low values 1.01 | [16] 1.01 | S. cerevisiae deletion strains, locus YNR030W, strain Alg12, hits give low values 1.05 | [17] 1.06 | [18] 0.951 | [19] 1.01 | S. cerevisiae deletion strains, locus YPR135W, strain CTF4, hits give low values 1.05

COP(=O)(OC)OC(Br)C(Cl)(Cl)Br (stereo not drawn)
inactive: [1] 0.966 | S. cerevisiae deletion strains, locus YBR021W, strain FUR4, hits give low values 1.04 | [2] 0.947 | S. cerevisiae deletion strains, locus YCL029C, strain bik1, hits give low values 0.997 | S. cerevisiae deletion strains, locus YDL035C, strain GPR1, hits give low values 0.984 | S. cerevisiae deletion strains, locus YDL074C, strain BRE1, hits give low values 0.961 | [3] 0.988 | S. cerevisiae deletion strains, locus YDL134C, strain PPH21, hits give low values 0.994 | S. cerevisiae deletion strains, locus YDL185W, strain tfp1, hits give low values 0.989 | S. cerevisiae deletion strains, locus YDL192W, strain arf1, hits give low values 1 | S. cerevisiae deletion strains, locus YDR101C, strain arx1, hits give low values 0.999 | [4] 0.984 | S. cerevisiae deletion strains, locus YDR162C, strain NBP2, hits give low values 0.988 | S. cerevisiae deletion strains, locus YDR318W, strain mcm21, hits give low values 1 | S. cerevisiae deletion strains, locus YDR388W, hits give low values 1.01 | S. cerevisiae deletion strains, locus YDR502C, strain sam2, hits give low values 1 | [5] 0.993 | S. cerevisiae deletion strains, locus YER110C, hits give low values 0.993 | S. cerevisiae deletion strains, locus YER155C, strain BEM2, hits give low values 1 | S. cerevisiae deletion strains, locus YER167W, strain BCK2, hits give low values 0.981 | S. cerevisiae deletion strains, locus YGL078C, strain dbp3, hits give low values 1.01 | S. cerevisiae deletion strains, locus YGL086W, strain mad1, hits give low values 0.989 | S. cerevisiae deletion strains, locus YGL248W, strain PDE1, hits give low values 0.968 | [6] 0.987 | S. cerevisiae deletion strains, locus YGR135W, strain pre9, hits give low values 1.01 | S. cerevisiae deletion strains, locus YGR229C, strain SMI1, hits give low values 0.996 | S. cerevisiae deletion strains, locus YGR252W, strain gcn5, hits give low values 1.06 | [7] 1.01 | S. cerevisiae deletion strains, locus YHR079C, strain IRE1 (second series), hits give low values 0.995 | S. cerevisiae deletion strains, locus YHR094C, strain hxt1, hits give low values 1.01 | S. cerevisiae deletion strains, locus YHR129C, strain ARP1, hits give low values 0.969 | S. cerevisiae deletion strains, locus YHR200W, strain rpn10, hits give low values 0.997 | S. cerevisiae deletion strains, locus YIL066C, strain RNR3, hits give low values 0.984 | S. cerevisiae deletion strains, locus YIL073C, strain SPO22, hits give low values 1.06 | S. cerevisiae deletion strains, locus YIL125W, strain kgd1, hits give low values 1 | S. cerevisiae deletion strains, locus YIR030C, strain dcg1, hits give low values 1.01 | S. cerevisiae deletion strains, locus YJL095W, strain BCK1, hits give low values 1 | S. cerevisiae deletion strains, locus YJL134W, strain LCB3, hits give low values 0.994 | S. cerevisiae deletion strains, locus YJL168C, strain set2, hits give low values 0.997 | S. cerevisiae deletion strains, locus YJL187C, strain SWE1 (second series), hits give low values 0.965 | [8] 0.999 | [9] 0.964 | S. cerevisiae deletion strains, locus YKL009W, strain mrt4, hits give low values 0.948 | S. cerevisiae deletion strains, locus YKL068W, hits give low values 0.995 | S. cerevisiae deletion strains, locus YKL085W, strain MDH1 (second series), hits give low values 1.01 | S. cerevisiae deletion strains, locus YKL085W, strain MDH1, hits give low values 1.01 | [10] 0.997 | S. cerevisiae deletion strains, locus YKR001C, strain vps1, hits give low values 1.01 | [11] 0.997 | S. cerevisiae deletion strains, locus YLR058C, strain SHM2, hits give low values 0.979 | S. cerevisiae deletion strains, locus YLR102C, strain apc9, hits give low values 0.994 | [12] 0.99 | S. cerevisiae deletion strains, locus YLR268W, strain sec22, hits give low values 1.01 | S. cerevisiae deletion strains, locus YLR330W, strain CHS5, hits give low values 0.988 | S. cerevisiae deletion strains, locus YLR342W, strain FKS1 (second series), hits give low values 0.98 | S. cerevisiae deletion strains, locus YLR371W, strain rom2, hits give low values 0.999 | S. cerevisiae deletion strains, locus YLR418C, strain cdc73, hits give low values 0.987 | S. cerevisiae deletion strains, locus YML016C, strain PPZ1, hits give low values 0.989 | S. cerevisiae deletion strains, locus YML032C, strain rad52, hits give low values 1.01 | S. cerevisiae deletion strains, locus YML124C, strain tub3, hits give low values 1.01 | S. cerevisiae deletion strains, locus YMR078C, strain ctf18, hits give low values 1.02 | S. cerevisiae deletion strains, locus YMR223W, strain ubp8, hits give low values 1 | [13] 0.989 | [14] 1.02 | S. cerevisiae deletion strains, locus YNL067W, strain RPL9B, hits give low values 0.974 | S. cerevisiae deletion strains, locus YNL128W, strain TEP1, hits give low values 0.957 | [15] 0.971 | S. cerevisiae deletion strains, locus YNL233W, strain BNI4, hits give low values 0.978 | S. cerevisiae deletion strains, locus YNL250W, strain rad50, hits give low values 0.999 | S. cerevisiae deletion strains, locus YNL271C, strain bni1, hits give low values 1.01 | S. cerevisiae deletion strains, locus YNL298W, strain CLA4, hits give low values 1.01 | S. cerevisiae deletion strains, locus YNL307C, strain MCK1, hits give low values 1.02 | [16] 0.987 | S. cerevisiae deletion strains, locus YNR052C, strain pop2, hits give low values 1.01 | [17] 1.04 | S. cerevisiae deletion strains, locus YOL012C, strain htz1 1.23 | S. cerevisiae deletion strains, locus YOL147C, strain pex11, hits give low values 1.01 | S. cerevisiae deletion strains, locus YOR061W, strain CKA2, hits give low values 0.973 | S. cerevisiae deletion strains, locus YOR069W, strain VPS5, hits give low values 0.998 | S. cerevisiae deletion strains, locus YOR136W, strain idh2, hits give low values 1 | S. cerevisiae deletion strains, locus YOR144C, strain elg1, hits give low values 1 | S. cerevisiae deletion strains, locus YOR184W, strain ser1, hits give low values 1.01 | S. cerevisiae deletion strains, locus YOR316C, strain cot1, hits give low values 0.992 | [18] 0.99 | [19] 0.998 | S. cerevisiae deletion strains, locus YPR119W, strain clb2, hits give low values 1.01 | S. cerevisiae deletion strains, locus YPR141C, strain kar3, hits give low values 0.993 | S. cerevisiae deletion strains, locus YPR163C, strain tif3, hits give low values 1 | S. cerevisiae deletion strains, locus YPR167C, strain met16, hits give low values 0.99 | S. cerevisiae deletion strains, strain wtn01, hits give low values 1 | S. cerevisiae strains, strain wild type, hits give low values 0.994
